# In the library only some 2.1% were active in any assay of this set; here they are far more common.
# EWS-Fli inh = EWS/Fli transcriptional activity inhibition; A673 NR0B1-luciferase reporter, viability-normalised; inhibition, % at 12.6 µM; hit rate 0.67% among 350,000; AID 651661;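 active means mean inhibition of at least 50% after viability correction, with every replicate also passing that limit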;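 further: firefly luciferase signal divided by Alamar Blue viability fluorescence both relative to DMSO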
# CF NFkB inh = inhibitors of cystic fibrosis induced NF-kB; KKLEB NF-kB-GFP reporter, PAF-induced, GFP fluorescence overnight; inhibition, % at 5 µM; hit rate 0.86% among 360,000; AID 588850;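 active means at least 50% inhibition at 5 µM, scaled per plate between neutral and stimulator controls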;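 further: PAF is a Pseudomonas aeruginosa culture filtrate used as stimulus; plate controls were PAF-stimulated DMSO wells for no effect and unstimulated DMSO wells for full effect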
# HIF-2a inh = blocks HIF-2a reporter activity; AID 624352; hit rate 0.72% among 360,000; 786-0 RCC cells HIF-2a reporter, luciferase luminescence, overnight; inhibition, % at 18.8 µM;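 active means inhibition of the luminescence signal of 40% or more relative to plate controls, in a single-dose primary screen at 18.75 µM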
# KKLEB cytotox = CF airway cell cytotoxicity counter-screen; KKLEB CF airway cells viability, ATPlite luminescence, overnight; active compounds read low; cells stimulated with P. aeruginosa culture filtrate; hit rate 0.36% among 360,000; activity change (cytotoxicity), % at 5 µM;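 active means corrected activity change at or below -50% at 5 µM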
# PAX8 reporter = PAX8 transcriptional activity inhibition. RMG-I TPO-luciferase reporter, SteadyGlo, 24 h. inhibition, % at 12.6 µM. hit rate 1.2% among 360,000;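 active means mean replicate inhibition at least 60% with every replicate also reaching 60%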;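 further: luciferase light reporting Pax8 driven TPO promoter activity; plate controls were median of neutral control wells for no effect and mitoxantrone controls for full effect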
# Mdm2 MdmX conf = confirmation of inhibitors of human Mdm2/MdmX interaction, set 2 | shares compounds with HIF-2a inh | AID 504601 | hit rate 99% among 740 | inhibition, % at 8 µM | SaOS-2 split-luciferase Mdm2/MdmX complementation, luminescence;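 active means mean inhibition of the luminescence signal across two replicates at or above 26 percent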
# Target sequence (O15151 whole entry, looked up): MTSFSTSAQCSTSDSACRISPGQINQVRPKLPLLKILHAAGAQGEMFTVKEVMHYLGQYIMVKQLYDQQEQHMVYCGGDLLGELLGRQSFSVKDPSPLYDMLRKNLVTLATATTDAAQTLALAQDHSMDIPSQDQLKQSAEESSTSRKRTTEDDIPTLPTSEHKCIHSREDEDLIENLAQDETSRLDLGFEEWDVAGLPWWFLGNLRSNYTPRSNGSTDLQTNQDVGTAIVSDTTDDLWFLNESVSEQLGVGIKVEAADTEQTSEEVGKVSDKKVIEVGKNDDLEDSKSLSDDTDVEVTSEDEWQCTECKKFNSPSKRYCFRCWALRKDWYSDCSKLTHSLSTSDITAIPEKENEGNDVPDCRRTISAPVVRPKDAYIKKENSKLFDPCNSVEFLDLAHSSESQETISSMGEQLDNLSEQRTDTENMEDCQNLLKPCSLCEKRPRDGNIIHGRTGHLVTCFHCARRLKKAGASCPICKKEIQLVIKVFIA
# Target sequence (Q00987 whole entry, looked up): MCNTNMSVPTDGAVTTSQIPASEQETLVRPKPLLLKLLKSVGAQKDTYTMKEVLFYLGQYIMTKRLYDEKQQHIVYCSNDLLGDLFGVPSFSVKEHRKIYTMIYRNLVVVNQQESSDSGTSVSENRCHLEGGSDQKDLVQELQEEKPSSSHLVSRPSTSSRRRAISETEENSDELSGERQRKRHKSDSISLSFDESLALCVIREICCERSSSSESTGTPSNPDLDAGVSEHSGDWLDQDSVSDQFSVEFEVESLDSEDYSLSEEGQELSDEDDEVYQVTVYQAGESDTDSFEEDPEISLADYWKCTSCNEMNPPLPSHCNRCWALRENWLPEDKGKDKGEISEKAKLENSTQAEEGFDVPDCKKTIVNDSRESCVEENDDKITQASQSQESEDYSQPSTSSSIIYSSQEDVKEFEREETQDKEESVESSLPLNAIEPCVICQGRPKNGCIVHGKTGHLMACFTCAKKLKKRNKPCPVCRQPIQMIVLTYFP
# HIF-2a inh conf = HIF-2a inhibition, single concentration confirmation; shares compounds with HIF-2a inh; 786-0 RCC cells, HIF-2a luciferase reporter luminescence, overnight; inhibition, % at 18.8 µM; hit rate 56% among 1,800;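 active means mean inhibition across four replicates of at least 40 percent at the single tested concentration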
# HIF-1a counter = HIF-1a inhibition counter-screen for HIF-2a hits; shares compounds with HIF-2a inh; MiaPaCa-2 HIF-1a luciferase reporter, desferoxamine, overnight; inhibition, % at 18.8 µM; hit rate 72% among 1,800; AID 651589;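 active means mean inhibition of the reporter signal across four replicates at the single tested dose of 50% or more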
# DNA binder FP = DNA binding small molecules; shares compounds with EWS-Fli inh; salmon sperm DNA acridine orange fluorescence polarization; AC35, µM (highest dose often 68 µM), for the others: at the top dose activity change, negative = DNA binding; hit rate 2% among 640; AID 720586;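 active means fitted curve reaches a 35% signal fall AC35 below twice the sample's top valid tested dose, actives reach about 48 µM in these data; inactive means the rest, including activity in the rising direction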;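 further: lower polarization ratio signals compound binding to DNA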
# * = called active by the depositor; . = not tested or not shown; ! = a repeat was not active.
SMILES,EWS-Fli inh,CF NFkB inh,HIF-2a inh,KKLEB cytotox,PAX8 reporter,DNA binder FP,others
O=C(Nc1ccccc1F)N1CCCCN2[C@H](CO)[C@H](c3ccc(/C=C/c4ccccc4)cc3)[C@H]2C1,76.1*,.,.,.,-4.0,-8.0%,
CC(=O)Nc1ccc(NS(=O)(=O)c2cc(-c3cnc(C4CC4)o3)ccc2C)cc1,-0.9,3.8,28.9,-18.7,24.2,.,
O=C(C[C@@H]1CC[C@@H]2NC[C@@H](O)COC[C@H]2O1)NCCN1CCCC1,26.3,.,.,.,-45.5,.,
O=C1NC(=S)NC1=Cc1ccc(Cl)cc1Cl,-14.4,6.9,-12.5,-3.6,9.4,.,
CCOC(=O)c1c(-c2ccc(C)cc2)csc1NC(=O)CCN1CCOCC1,81.0*,-0.3,27.3,3.1,12.9,-9.1%,
O=c1c2ccccc2oc2cc(C#CC3(O)CCCCC3)ccc12,76.6*,4.5,44.1*,-42.5,7.3,5.5%,HIF-2a inh conf=73.3*;HIF-1a counter=97.3*
COc1ccc2c3c(n(C)c2c1)[C@@H](CO)N(Cc1ccccc1OC)CC31CN(C)C1,-12.0,.,.,.,.,.,
C[C@@H]1CN([C@@H](C)CO)C(=O)Cc2cc(NC(=O)Cn3cnnn3)ccc2O[C@@H]1CN(C)Cc1ccc(Oc2ccccc2)cc1,70.4*,.,.,.,14.7,-2.2%,
CCC(CO)Oc1cc(NCc2ccccc2)c2ncn(C(C)C)c2c1 (stereo not given),1.4,7.9,5.0,-4.5,-1.6,.,
COc1ccccc1CNC(=O)C[C@@H]1CC[C@H]2[C@@H](COC[C@H](O)CN2C(=O)Nc2ccc(C(F)(F)F)cc2)O1,69.9*,.,.,.,17.7,7.6%,
COc1ccc(Nc2nc(-c3ccccc3)nc3ccccc23)cc1,9.3,-38.0,-34.6,-0.4,21.4,.,
O=C(C[C@H]1C[C@H]2c3cc(NC(=O)c4cccnc4)ccc3O[C@H]2[C@@H](CO)O1)NCc1ccncc1,8.2,.,.,.,.,.,
COc1ccc(CNc2ncc(-c3ccc(F)cc3)n2C)c2ccccc12,82.0*,4.0,40.9*,-5.4,45.6,3.9%,HIF-2a inh conf=92.7*;HIF-1a counter=104.1*
O=C(NCc1ccc2c(c1)OCO2)c1ccccc1Cl,-26.4,1.9,-40.4,0.1,-20.7,.,
O=C(O)c1ccccc1C(=O)Nc1ccc(Oc2ccc3ccccc3c2)cc1,57.7*,10.2,30.3,-8.6,-45.8,0.5%,
C[C@H](CO)N1C[C@H](C)[C@@H](CN(C)Cc2ccc(C(F)(F)F)cc2)OCCCC[C@H](C)Oc2ccc(NS(=O)(=O)c3ccc(F)cc3)cc2C1=O,56.0*,.,.,.,94.2*,-3.8%,
O=C(CN1C(=O)NC2(CCc3ccccc32)C1=O)c1ccc(Cl)cc1 (stereo not given),2.7,1.4,13.9,-0.5,-3.9,.,
C[C@H]1CN([C@@H](C)CO)C(=O)Cc2cc(NS(=O)(=O)c3ccccc3)ccc2O[C@@H]1CN(C)S(=O)(=O)c1ccc(Cl)cc1,1.9,.,.,.,-2.8,.,
O=C(O)c1ccc(N/N=C/c2ccc3c(c2)OCO3)cc1,85.3*,1.4,85.7*,0.0,88.1*,8.9%,HIF-2a inh conf=89.6*;HIF-1a counter=88.1*
O=C(Nc1ccc(Br)cc1)c1ccc(F)c(S(=O)(=O)N2CCN(c3ccccn3)CC2)c1,59.2*,19.7,17.0,8.3,40.4,-6.0%,
C[C@@H]1CCCCO[C@H](CN(C)CC2CC2)[C@H](C)CN([C@H](C)CO)C(=O)c2cc(NC(=O)Nc3ccc(C(F)(F)F)cc3)ccc2O1,27.1,.,.,.,-8.1,.,
COc1ccc(C2=NNC(=Nc3cc(S(=O)(=O)N(C)C)ccc3C)SC2)c(OC)c1,52.3*,13.9,0.3,3.7,103.2*,-18.6%,
CC(=O)Nc1cccc(Oc2ncnc3scc(-c4ccc(C)cc4)c23)c1,-6.7,5.1,29.2,-5.1,15.7,.,
N#C[C@@H]1[C@H](c2ccc(-c3cccc(F)c3)cc2)[C@@H](CO)N1C(=O)CN1CCOCC1,11.1,.,.,.,-22.6,.,
COc1ccc(/C=C/C(=O)c2ccc(C(=O)/C=C/c3ccc(OC)c(OC)c3)cc2)cc1OC,61.8*,-45.4,32.8,-14.2,24.6,-23.1%,
SMILES,EWS-Fli inh,CF NFkB inh,HIF-2a inh,KKLEB cytotox,PAX8 reporter,DNA binder FP,others
CC1=NN(c2ccccc2)C(=O)/C1=C/C=C/c1ccc(N(C)C)cc1,-27.4,-14.9,-89.3,2.0,-0.1,.,
COc1ccccc1NC(=O)N1C[C@H]2[C@@H](c3ccccc31)[C@H](CO)N2C(=O)C1CCCC1,-10.2,.,.,.,22.5,.,
C[C@H](CO)N1C[C@H](C)[C@H](CN(C)CC2CCCCC2)Oc2ccc(NC(=O)Nc3cccc4ccccc34)cc2C1=O,61.9*,.,.,.,.,-8.8%,
CC1(C)CC(=O)C2=C(C1)OC1=C(C(=O)CC(C)(C)C1)C2c1cc([N+](=O)[O-])cc([N+](=O)[O-])c1O,3.4,-8.8,24.4,12.2,5.8,.,
COc1ccc(-c2nn3c(-c4ccccc4)nnc3s2)cc1,.,-39.5,-107.0,-0.7,-24.5,.,
COc1cc2c(OC(C)=O)c3c(c(-c4ccc5c(c4)OCO5)c2cc1OC)C(=O)OC3,65.3*,16.6,-46.4,-34.7,.,-11.2%,Mdm2 MdmX conf=88.2*
COc1ccc(-c2cn(CC[C@@H]3CC[C@@H](NC(=O)CCN4CCCCC4)[C@H](CO)O3)nn2)cc1,-3.8,.,.,.,2.7,.,
CC(C)(C)c1ccc(/C=N/Nc2ccc(C(=O)O)cc2)cc1,67.4*,17.6,74.2*,-1.9,52.6,6.8%,HIF-2a inh conf=76.4*;HIF-1a counter=33.0
COc1cc(/C=N/NS(=O)(=O)c2ccc3ccccc3c2)ccc1OCc1ccc(C(=O)O)cc1,68.8*,1.8,17.9,-6.3,84.2*,10.4%,
CO[C@H]1CN(C)C(=O)c2ccc(NC(C)=O)cc2OC[C@H](C)N(C(=O)C2CCCCC2)C[C@@H]1C,6.2,.,.,.,-4.7,.,
CC(C)(C)c1ccc(Oc2ccc(NC(=O)C3CC=CCC3C(=O)O)cc2)cc1 (stereo not given),69.7*,8.4,12.0,-20.7,11.5,-14.2%,
CCOc1ccc(C(C(=O)NCC2CCCO2)N(Cc2cccc(OC)c2)C(=O)c2snc(C(N)=O)c2N)cc1 (stereo not given),-3.0,-12.5,4.5,-0.8,5.6,.,
COc1ccccc1NC(=O)N1CCCCN2[C@H](CO)[C@H](c3ccc(-c4cccc(C)c4)cc3)[C@H]2C1,61.4*,.,.,.,104.0*,-5.7%,
COc1ccc(NC(=O)CSc2nc(N)c(C#N)cc2C#N)cc1,-13.5,5.1,-7.7,-2.5,.,.,
C[C@@H]1CCCCO[C@@H](CN(C)C(=O)Cc2ccccc2)[C@@H](C)CN([C@@H](C)CO)C(=O)c2cc(NS(=O)(=O)c3ccc(F)cc3)ccc2O1,64.3*,.,.,.,-10.5,-9.2%,

# Compound activity: PubChem BioAssay, several laboratories
